Many of the other results were omitted from the sample, so hits are more common in it than they were.
Ba CapD inh: inhibitors of Bacillus anthracis CapD enzyme; purified CapD enzyme, fluorescence intensity read-out; stronger effect = lower value; z-score (concentration not given with the values); 140,000 tested, 0.23% active; AID 492967; in the data active = z-score mostly below about -2.9, no sharp cut-off; inactive = mostly above about -1.9
Active calls of the source: *.

SMILES	Ba CapD inh
CCC1CCCCN1C(=O)CSc1nnc(-c2ccc(Cl)cc2)o1 (centres undefined)	-4.8*
CC(=O)n1c(=O)c2ccccc2c(=O)n1-c1ccccc1	-4.7*
N#Cc1cc(C(F)(F)F)ccc1Sc1ccc(Br)cc1	-0.33
CCCCC(=O)Oc1cc2c(C(=O)OCC)c(C)n(-c3ccccc3)c2c2ccccc12	0.1
CCOC(=O)c1ccccc1S(N)(=O)=O	0.33
Cc1ccc(N2C(=O)/C(=C\c3ccc(-c4ccccc4C(=O)O)o3)C(=O)NC2=S)cc1	3
O=C1NC(=S)NC(=O)C1=Cc1ccc(OCc2ccc(C(=O)O)cc2)c(Br)c1	-5*
COc1ccc(CN2C(=O)N(Cc3cc(=O)n4ccccc4n3)c3ccccc3S2(=O)=O)cc1	38
C/C(=N/O)C1C(=O)c2ccccc2C1=O	-4.3*
Cc1ccccc1C(=O)c1c[nH]c(C(=O)NCCCN2CCOCC2)c1	-0.49
COc1cc(CNc2ccc(C)cc2)ccc1O	0.26
CCOc1cc(/C=C2/SC(=S)N(CC(=O)O)C2=O)ccc1OCc1ccccc1	-0.77
COC(=O)/C(C#N)=C1\NC(C)=NC(SC)=C1C#N	-0.86
CCc1ccccc1NC(=O)c1sc2nc3c(c(-c4ccco4)c2c1N)CCC3	0.11
COc1ccc(/C=C2/SC(=S)NC2=O)cc1COc1ccc(F)cc1F	-1.6
Cc1ccc(SCc2cc(=O)[nH]c(=O)[nH]2)cc1	0.36
O=C(Oc1cc(=O)n2c3c(cccc13)CCC2)c1ccccc1	1.5
O=C1NC(=S)S/C1=C\c1c(F)cccc1Cl	-4.1*
c1ccc(-c2ncc(-c3nc4ccccc4o3)c(-c3ccncc3)n2)nc1	2.3
O=C1c2cccnc2C(=O)N1CCc1ccc(S(=O)(=O)NCCc2ccccc2)cc1	0.14
COc1ccccc1Cn1c(=S)[nH]c2cc(C(=O)N3CCC4(CC3)OCCO4)ccc2c1=O	-0.55
CC1(C)CC2CC(C)(CN2C(=O)c2ccccc2NC(=O)c2ccco2)C1 (centres undefined)	0.19
CCc1ccc(C(=O)c2cc3ccc(O)cc3oc2=O)cc1	-3.6
CCOC(=O)c1c(NC(C)=O)nc(SC)n1Cc1cccs1	-0.14
Cc1ccc(SC(=O)c2csnn2)cc1	-0.69
SMILES	Ba CapD inh
O=C(CN1CCCC1)Nc1ccc(I)cc1	-0.17
CC(=O)N(c1ccc(N(C(C)=O)S(=O)(=O)c2cccs2)cc1)S(=O)(=O)c1cccs1	-3.8
O=C1CC(=O)c2ccc3c4c(ccc1c24)C(=O)CC3=O	-5.1*
N#CCc1ccc(N=Cc2cc(Cl)cc(Cl)c2O)cc1	-0.17
NC(=O)CSc1nnc(Cc2cc(=O)[nH]c(=O)[nH]2)n1-c1ccccc1	-5*
CCOC(=O)c1cnc2c(ccc3ccccc32)c1Nc1cccc(C)c1	-0.26
CC(=O)N(C(C)=O)c1ncnc2sc3c(c12)CCCC3	-5.4*
CC(C)C(C(=O)O)N1C(=O)/C(=C/c2ccccc2)SC1=S (centres undefined)	-2.1
Cc1noc(C)c1S(=O)(=O)N(CCC#N)Cc1ccccc1	-0.2
N#Cc1c(N)nc2cccc3c2c1-c1ccccc1C3=O	25
CC1(C)Cc2c(c(=S)nc(-c3ccccc3)n2CCO)CO1	-5.1*
COc1cccc(C(=O)c2sc(NC(C)C)nc2N)c1	-4.3*
Clc1ccc(CCNc2ncnc3onc(-c4ccc(Cl)cc4)c23)cc1	1.8
Cc1ccc(Sc2ccc(C(=O)O)cc2NC=O)cc1	0.1
CCOC(=O)CCc1c(CC(=O)OCC)c[nH]c1/C=N/O	-10*
CCOc1cc2c(cc1OCC)C1C(C(=O)N3CCCCC3)c3ccccc3C(=O)N1CC2 (centres undefined)	-5.9*
CCOC(=O)C(Cc1ccc(Cl)cc1Cl)C(=O)/C=C/NCC(F)(F)F (centres undefined)	-0.07
Cc1nn(CC(=O)NCc2ccc3c(c2)OCO3)c(=O)c2c1sc1ccccc12	0.41
Nc1c(C(=O)Nc2nccs2)sc2nc3c(c(-c4ccco4)c12)CCCC3	-1
Cc1ccc(C)n1-c1cccc(N)c1	0.07
N#Cc1cc(-c2ccc(Cl)cc2)cnc1Sc1c(Cl)cccc1Cl	-0.055
CC1=C(C(=O)OC(C)C)C2(C(=O)Nc3ccccc32)C(C(=O)OC(C)(C)C)=C(N)O1 (centres undefined)	-0.05
O=C(O)c1cccc(N2CCCC2)c1	76
O=C(C1CC1)N1CCc2cc(S(=O)(=O)Nc3cccc(F)c3)ccc21	0.11
Cc1cc2c(n1-c1ccc(C(=O)N3CCN(c4ccccc4)CC3)cc1)CCCCC2	-0.89
SMILES	Ba CapD inh
COc1cc(/C=C2\C(=O)NC(=S)N(c3ccccc3C)C2=O)cc([N+](=O)[O-])c1O	-6*
Cc1cc(C(F)(F)F)nn1Cc1ccc(C(=O)Nc2ncc(Br)s2)o1	-1.3
COc1ccc(NC(C)=O)c(C(=O)O)c1	24
O=C(O)c1cc(=O)c2cc(Br)ccc2o1	0.56
O=C1CCCc2nc(N3CCCCC3)sc21	-4.3*
Cc1cc(NCc2ccccc2)no1	0.28
CCCNC(=O)Cn1nc(C)c2sc3ccccc3c2c1=O	-5.8*
CSC(SC)=C(C#N)C(=O)c1cccc(C)c1	-1.5
Cc1c(N=Cc2ccc3c(c2)OCCO3)c(=O)n(-c2ccccc2)n1C	0.26
CC(=O)Nc1ccc(S(=O)(=O)N2CCC(c3nc(-c4cccnc4)no3)CC2)cc1	0.11
COc1ccc(NC2CC(C)(C)n3cccc32)cc1 (centres undefined)	-0.56
C=CCN1C(=O)NC(=O)/C(=C/C=C/c2ccccc2)C1=O	-0.42
COc1ccc(CNC(=O)Cc2nc(-c3ccc(OC)cc3)no2)cc1	0.11
C/C(=C\C(=O)c1ccccc1)NCc1ccccc1	-0.88
COc1ccc2nc(N3CCCC3)sc2c1	-0.3
Cc1cc(C(=O)O)ccc1-c1ccc(/C=C2\SC(=S)NC2=O)o1	-9.4*
O=C(Nc1ccc(C(=O)c2ccccc2)cc1)c1ccccc1	-1.4
O=C(Cc1ccc(F)c(F)c1)N1CCN(C(=O)OCC2CCCN(Cc3ccc4ccccc4c3)C2)CC1 (centres undefined)	-0.82
CS(=O)(=O)c1ccc(S(=O)(=O)N2CCN(C3c4ccccc4-c4ccccc43)CC2)cc1	0.32
CCOC(=O)c1c(-c2ccccc2)csc1/N=C/c1sc2ccccc2c1O	0.12
C=CCSc1ncc2c(=S)[nH]c(=S)[nH]c2n1	-4.6*
Cc1ccc(Cl)cc1-n1c(=O)cc(N2CC(C)OC(C)C2)[nH]c1=O (centres undefined)	-0.78
CC1(C)Cc2c(c(=O)n(-c3ccccc3)c3ncnc(N)c23)CO1	-1.3
Cc1nc(CS(=O)(=O)c2ccccn2)sc1C(=O)NN	9
O=C(NN1S(=O)(=O)c2ccccc2S1(=O)=O)c1nc[nH]c1C(=O)Nc1ccccc1	-0.78
SMILES	Ba CapD inh
CN(C)/C=C/C(=O)c1cc(-c2ccccc2)no1	-3.7
O=C(c1c(F)cccc1F)N1CCN(C(=O)c2c(F)cccc2F)CC1	-0.43
CCCN1C/C(=C\c2ccc(N(C)C)cc2)C(=O)/C(=C/c2ccc(N(C)C)cc2)C1	0.15
COc1ccc(-c2cc(C(F)(F)F)n3nc(C(=O)Nc4cccc(C(C)=O)c4)cc3n2)cc1	-0.56
COC(=O)C(C)Nc1ccc(C)cc1 (centres undefined)	1.4
CC(C)N1C(=O)/C(=C/c2ccc(Br)cc2)SC1=S	0.16
CC(=O)Nc1ccc(N/C=C/C(=O)c2ccco2)cc1	-5.8*

Bioassay records (PubChem)
